Laboratory results taken from the supplement of paper PMC8728848.
Shown is part of a subset that was picked to be rich in the strongest signals.

Assays:
Assay in all cases: glycan array binding signal (z-score within array); higher = stronger binding
Conditions in all cases: glycan notation: IUPAC condensed, linker removed
[1] = target: Fuc(a1-2)Gal(b1-3)[Fuc(a1-4)]GlcNAc
In short: (§1)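 From the Consortium for Functional Glycomics database, 3228 arrays were curated, keeping only those whose protein sequence was available. Binding is given as a within-array Z-score averaged across arrays sharing a protein sequence and across linkers. Negative Z-scores can be read as non-binding.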

[2] = target: Fuc(a1-2)Gal(b1-4)[Fuc(a1-3)]GlcNAc
In short: as §1

[3] = target: Fuc(a1-2)Gal(b1-4)[Fuc(a1-3)]GlcNAc(b1-3)Gal(b1-4)[Fuc(a1-3)]GlcNAc(b1-3)Gal(b1-4)[Fuc(a1-3)]GlcNAc
In short: as §1

[4] = target: Fuc(a1-2)Gal(b1-4)[Fuc(a1-3)]GlcNAc(b1-3)[Neu5Ac(a2-6)Gal(b1-4)GlcNAc(b1-6)]Gal(b1-4)Glc
In short: as §1

[5] = target: Fuc(a1-2)[Gal(a1-3)]Gal(b1-3)GalNAc
In short: as §1

[6] = target: Fuc(a1-3)[Gal(b1-4)]GlcNAc(b1-2)Man(a1-3)[Fuc(a1-3)[Gal(b1-4)]GlcNAc(b1-2)Man(a1-6)]Man(b1-4)GlcNAc(b1-4)GlcNAc
In short: as §1

[7] = target: Gal(a1-3)Gal(b1-3)GlcNAc(b1-2)Man
In short: as §1

[8] = target: Gal(a1-3)Gal(b1-3)[Fuc(a1-4)]GlcNAc(b1-2)Man(a1-3)[Gal(a1-3)Gal(b1-3)[Fuc(a1-4)]GlcNAc(b1-2)Man(a1-6)]Man(b1-4)GlcNAc(b1-4)GlcNAc
In short: as §1

Gal(b1-3)Gal(b1-4)GlcNAc = target: Gal(b1-3)Gal(b1-4)GlcNAc
In short: as §1

[9] = target: Gal(b1-3)GalNAc(b1-4)Gal(b1-4)Glc
In short: as §1

Gal(b1-3)GlcNAc(b1-2)Man = target: Gal(b1-3)GlcNAc(b1-2)Man
In short: as §1

[10] = target: Gal(b1-3)[Neu5Ac(a2-6)]GlcNAc
In short: as §1

[11] = target: Gal(b1-3)[Neu5Ac(a2-6)]GlcNAc(a1-4)Gal(b1-4)Glc
In short: as §1

[12] = target: Gal(b1-4)GlcNAc(b1-2)[Gal(b1-4)GlcNAc(b1-6)]Man(a1-6)[GlcNAc(b1-4)][Gal(b1-4)GlcNAc(b1-2)Man(a1-3)]Man(b1-4)GlcNAc(b1-4)GlcNAc
In short: as §1

[13] = target: Gal(b1-4)GlcNAc(b1-3)Gal(b1-4)GlcNAc(b1-2)[Gal(b1-4)GlcNAc(b1-3)Gal(b1-4)GlcNAc(b1-6)]Man(a1-6)[Gal(b1-4)GlcNAc(b1-3)Gal(b1-4)GlcNAc(b1-2)Man(a1-3)]Man(b1-4)GlcNAc(b1-4)GlcNAc
In short: as §1

[14] = target: Gal(b1-4)GlcNAc(b1-3)[Gal(b1-4)GlcNAc(b1-6)]GalNAc
In short: as §1

[15] = target: Gal(b1-4)GlcNAc(b1-6)[Gal(b1-3)]GlcNAc
In short: as §1

Gal3S(b1-4)Glc = target: Gal3S(b1-4)Glc
In short: as §1

Gal3S(b1-4)GlcNAc = target: Gal3S(b1-4)GlcNAc
In short: as §1

Gal6S(b1-3)GlcNAc = target: Gal6S(b1-3)GlcNAc
In short: as §1

Gal6S(b1-4)Glc6S = target: Gal6S(b1-4)Glc6S
In short: as §1

Gal6S(b1-4)GlcNAc6S = target: Gal6S(b1-4)GlcNAc6S
In short: as §1

[16] = target: GalNAc(b1-3)Gal(a1-4)Gal(b1-4)GlcNAc
In short: as §1

[17] = target: GalNAc3S(b1-4)[Fuc(a1-3)]GlcNAc
In short: as §1

Glc(b1-6)Glc = target: Glc(b1-6)Glc
In short: as §1

[18] = target: GlcNAc(a1-4)Gal(b1-4)GlcNAc(b1-3)Gal(b1-4)GlcNAc(b1-3)Gal(b1-4)GlcNAc
In short: as §1

[19] = target: GlcNAc(b1-2)Gal(b1-3)GalNAc
In short: as §1

[20] = target: GlcNAc(b1-2)Man(a1-3)[GlcNAc(b1-4)][GlcNAc(b1-2)Man(a1-6)]Man(b1-4)GlcNAc(b1-4)[Fuc(a1-6)]GlcNAc
In short: as §1

[21] = target: GlcNAc(b1-3)Gal(b1-3)GalNAc
In short: as §1

[22] = target: GlcNAc(b1-3)Gal(b1-4)GlcNAc(b1-2)[GlcNAc(b1-3)Gal(b1-4)GlcNAc(b1-6)]Man(a1-6)[GlcNAc(b1-3)Gal(b1-4)GlcNAc(b1-2)Man(a1-3)]Man(b1-4)GlcNAc(b1-4)GlcNAc
In short: as §1

[23] = target: GlcNAc(b1-3)Gal(b1-4)GlcNAc(b1-6)[GlcNAc(b1-3)Gal(b1-3)]GalNAc
In short: as §1

[24] = target: GlcNAc(b1-3)[GlcNAc(b1-4)][GlcNAc(b1-6)]GlcNAc
In short: as §1

Kdn(a2-3)Gal(b1-4)GlcNAc = target: Kdn(a2-3)Gal(b1-4)GlcNAc
In short: as §1

[25] = target: Man(a1-2)Man(a1-2)Man(a1-3)[Man(a1-2)Man(a1-6)[Man(a1-3)]Man(a1-6)]Man(b1-4)GlcNAc(b1-4)GlcNAc
In short: as §1

Man(a1-3)[Man(a1-6)]Man = target: Man(a1-3)[Man(a1-6)]Man
In short: as §1

[26] = target: Neu5Ac(a2-3)Gal(b1-3)GlcNAc(b1-2)Man(a1-3)[Neu5Ac(a2-3)Gal(b1-3)GlcNAc(b1-2)Man(a1-6)]Man(b1-4)GlcNAc(b1-4)GlcNAc
In short: as §1

[27] = target: Neu5Ac(a2-3)Gal(b1-3)GlcNAc(b1-2)[Neu5Ac(a2-3)Gal(b1-3)GlcNAc(b1-4)]Man(a1-6)[Neu5Ac(a2-3)Gal(b1-3)GlcNAc(b1-2)Man(a1-3)]Man(b1-4)GlcNAc(b1-4)GlcNAc
In short: as §1

[28] = target: Neu5Ac(a2-3)Gal(b1-4)GlcNAc(b1-3)Gal(b1-4)GlcNAc(b1-3)Gal(b1-4)GlcNAc(b1-2)Man(a1-3)[Neu5Ac(a2-3)Gal(b1-4)GlcNAc(b1-3)Gal(b1-4)GlcNAc(b1-3)Gal(b1-4)GlcNAc(b1-2)Man(a1-6)]GalNAc
In short: as §1

[29] = target: Neu5Ac(a2-3)Gal(b1-4)[Fuc(a1-3)]GlcNAc(b1-6)[Gal(b1-3)]GalNAc
In short: as §1

[30] = target: Neu5Ac(a2-3)Gal(b1-4)[Fuc(a1-3)]GlcNAc6S
In short: as §1

Neu5Ac(a2-8)Neu5Ac = target: Neu5Ac(a2-8)Neu5Ac
In short: as §1

[31] = target: Neu5Gc(a2-3)Gal(b1-4)GlcNAc
In short: as §1

[32] = target: Neu5Gc(a2-8)Neu5Gc(a2-3)Gal(b1-4)GlcNAc
In short: as §1

[33] = target: Neu5Gc(a2-8)Neu5Gc(a2-6)Gal(b1-4)GlcNAc
In short: as §1

B1: Epa15 (Candida glabrata) (protein)
chain: MGSSHHHHHHSSGLVPRGSHMASDPTTFPLGCSPEFTKTKKGLSMELYRYDYLPPGSYPCWDSAYLNPSYPRTGYKAKKLIATVDGVSGDINFKFNPKFGCKAIPDYLPSNFNYHEPITITNFTMILYGYFMPKTTAFHTFYVTADDLLFMNFGAGNAFDCCRREETADKFGNYAAYSVWGKKSLKNELTVYLHTGVYYPIRLFYNNRDYIAQLDIRFKTEHSNAIITNFTDYFYSVDDSSLGCPGLI
- glycan array binding signal (z-score) [1]: -0.446
- glycan array binding signal (z-score) [2]: -0.361
- glycan array binding signal (z-score) [3]: -0.446
- glycan array binding signal (z-score) [4]: -0.092
- glycan array binding signal (z-score) [5]: -0.127
- glycan array binding signal (z-score) [6]: -0.403
- glycan array binding signal (z-score) [7]: 1.8
- glycan array binding signal (z-score) [8]: 1.85
- glycan array binding signal (z-score) (Gal(b1-3)Gal(b1-4)GlcNAc): 0.625
- glycan array binding signal (z-score) [9]: 2.64
- glycan array binding signal (z-score) (Gal(b1-3)GlcNAc(b1-2)Man): 0.38
- glycan array binding signal (z-score) [10]: 2.5
- glycan array binding signal (z-score) [11]: -0.269
- glycan array binding signal (z-score) [12]: -0.041
- glycan array binding signal (z-score) [13]: 2.71
- glycan array binding signal (z-score) [14]: 5.02
- glycan array binding signal (z-score) [15]: 5.53
- glycan array binding signal (z-score) (Gal3S(b1-4)Glc): -0.053
- glycan array binding signal (z-score) (Gal3S(b1-4)GlcNAc): -0.488
- glycan array binding signal (z-score) (Gal6S(b1-3)GlcNAc): 2.78
- glycan array binding signal (z-score) (Gal6S(b1-4)Glc6S): 4.58
- glycan array binding signal (z-score) (Gal6S(b1-4)GlcNAc6S): 10.6
- glycan array binding signal (z-score) [16]: 0.652
- glycan array binding signal (z-score) [17]: -0.141
- glycan array binding signal (z-score) (Glc(b1-6)Glc): -0.464
- glycan array binding signal (z-score) [18]: -0.452
- glycan array binding signal (z-score) [19]: -0.411
- glycan array binding signal (z-score) [20]: -0.557
- glycan array binding signal (z-score) [21]: -0.444
- glycan array binding signal (z-score) [22]: 0.605
- glycan array binding signal (z-score) [23]: -0.188
- glycan array binding signal (z-score) [24]: -0.536
- glycan array binding signal (z-score) (Kdn(a2-3)Gal(b1-4)GlcNAc): -0.317
- glycan array binding signal (z-score) [25]: -0.285
- glycan array binding signal (z-score) (Man(a1-3)[Man(a1-6)]Man): -0.303
- glycan array binding signal (z-score) [26]: 0.415
- glycan array binding signal (z-score) [27]: -0.226
- glycan array binding signal (z-score) [28]: 2.56
- glycan array binding signal (z-score) [29]: 1.87
- glycan array binding signal (z-score) [30]: -0.461
- glycan array binding signal (z-score) (Neu5Ac(a2-8)Neu5Ac): -0.571
- glycan array binding signal (z-score) [31]: -0.437
- glycan array binding signal (z-score) [32]: -0.346
- glycan array binding signal (z-score) [33]: -0.395
